Values joined by “and” are separate entries in the source; they are usually repeats but may differ in a detail not shown here. Equal values may be shown once. Whole data set: some 2,900 compounds, median “NF-kB SEAP reporter activity, fold change vs agonist alone” near 0.99, cut for the highest 2% near 2.6. This excerpt belongs to a sample that is enriched for the highest values.
Tests used:
[1] = tested on: RAW-Dual; assay: NF-kB SEAP reporter activity, fold change vs agonist alone; higher = enhanced NF-kB activity; details: library stock concentration (final ~1000-fold dilution): 10 mM
Summary of the method: (§1)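 Supernatant from RAW-Dual macrophages was read after 20 hours for IRF by QuantiLuc luminescence and for NF-κB by QuantiBlue absorbance at 620 nm. The cells (50,000 cells/well in DMEM, 384-well plates, 37 °C, 5% CO2) had received 50 nL of library stock by pin tool and, 1 h later, a PRR agonist. Reporter activity is expressed relative to agonist-alone wells as fold change, and wells were flagged cytotoxic if IncuCyte confluency was under 70% of agonist controls in both mask sets.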

[2] = tested on: RAW-Dual; assay: NF-kB SEAP reporter activity, fold change vs agonist alone; cytotoxicity flag (confluency mask): not cytotoxic; higher = enhanced NF-kB activity
Summary of the method: as §1

[3] = tested on: RAW-Dual; assay: NF-kB SEAP reporter activity, fold change vs agonist alone; cytotoxicity flag (confluency mask): cytotoxic (confluency <70% of control); higher = enhanced NF-kB activity
Summary of the method: as §1

[4] = cytotoxicity flag (confluency mask): not cytotoxic, agonist: Imiquimod (TLR7) […]
[5] = cytotoxicity flag (confluency mask): not cytotoxic, agonist: MPLA (TLR4) […]
[6] = agonist: ODN 1826 (TLR9) 0.5 ug/mL
[7] = agonist: Pam2CSK4 (TLR2/6) 0.1 ug/mL
[8] = agonist: Pam3CSK4 (TLR2/1) 0.1 ug/mL

COc1ccccc1C(=O)Nc1cc2c(cc1N1CCNCC1C)n(C)c(=O)n2C (configuration not stated)
NF-kB SEAP reporter activity [1, 4]: 1.01
NF-kB SEAP reporter activity [1, 5]: 1.37

COc1ccccc1C(=O)Nc1cc2c(cc1N1CCNCC1C)n(C)c(=O)n2C (configuration not stated) (library stock concentration (final ~1000-fold dilution): 10 mM)
NF-kB SEAP reporter activity ([2]; agonist: LPS (TLR4) 0.1 ug/mL): 1.48
NF-kB SEAP reporter activity [2, 6]: 0.383
NF-kB SEAP reporter activity [2, 7]: 0.997
NF-kB SEAP reporter activity [2, 8]: 0.973

CCOC(=O)C(CCc1ccccc1)NC1CSC(c2cccs2)CN(CC(=O)O)C1=O.Cl (configuration not stated)
NF-kB SEAP reporter activity [1, 4]: 1.01
NF-kB SEAP reporter activity [1, 5]: 1.01

CCOC(=O)C(CCc1ccccc1)NC1CSC(c2cccs2)CN(CC(=O)O)C1=O.Cl (configuration not stated) (library stock concentration (final ~1000-fold dilution): 10 mM)
NF-kB SEAP reporter activity ([2]; agonist: LPS (TLR4) 0.1 ug/mL): 0.869
NF-kB SEAP reporter activity [2, 6]: 1.04
NF-kB SEAP reporter activity [2, 7]: 0.946
NF-kB SEAP reporter activity [2, 8]: 1.15

NC(=O)c1ccc2[nH]c(-c3ccc(Oc4ccc(Cl)cc4)cc3)nc2c1
NF-kB SEAP reporter activity [1, 4]: 1.47
NF-kB SEAP reporter activity [1, 5]: 2.09

COc1ccc(-c2nc3cc(C4=NNC(=O)CC4C)ccc3[nH]2)cc1 (configuration not stated) (library stock concentration (final ~1000-fold dilution): 10 mM)
NF-kB SEAP reporter activity ([2]; agonist: LPS (TLR4) 0.1 ug/mL): 1.3
NF-kB SEAP reporter activity [2, 6]: 2.47
NF-kB SEAP reporter activity [2, 7]: 1.8
NF-kB SEAP reporter activity [2, 8]: 1.7

COc1ccc(-c2nc3cc(C4=NNC(=O)CC4C)ccc3[nH]2)cc1 (configuration not stated)
NF-kB SEAP reporter activity [1, 4]: 1.67
NF-kB SEAP reporter activity [1, 5]: 1.34

NC(=O)c1ccc(-c2nc(-c3ccc4c(c3)OCCO4)c(-c3ccccn3)[nH]2)cc1 (library stock concentration (final ~1000-fold dilution): 10 mM)
NF-kB SEAP reporter activity ([2]; agonist: LPS (TLR4) 0.1 ug/mL): 1.81
NF-kB SEAP reporter activity [2, 6]: 1.29
NF-kB SEAP reporter activity [2, 7]: 1.25
NF-kB SEAP reporter activity [2, 8]: 0.913

NC(=O)c1ccc(-c2nc(-c3ccc4c(c3)OCCO4)c(-c3ccccn3)[nH]2)cc1
NF-kB SEAP reporter activity [1, 4]: 0.743
NF-kB SEAP reporter activity [1, 5]: 1.45

NC(=O)c1ccc2[nH]c(-c3ccc(Oc4ccc(Cl)cc4)cc3)nc2c1 (library stock concentration (final ~1000-fold dilution): 10 mM)
NF-kB SEAP reporter activity ([2]; agonist: LPS (TLR4) 0.1 ug/mL): 1.71
NF-kB SEAP reporter activity [2, 6]: 1.59
NF-kB SEAP reporter activity [2, 7]: 2.1
NF-kB SEAP reporter activity [2, 8]: 3.55

Cl.Cl.Fc1cc(-c2cccc3ncc(-c4cnn(C5CCNCC5)c4)nc23)cc(F)c1CN1CCOCC1 (library stock concentration (final ~1000-fold dilution): 10 mM)
NF-kB SEAP reporter activity ([2]; agonist: LPS (TLR4) 0.1 ug/mL): 0.349
NF-kB SEAP reporter activity [2, 6]: 0.924
NF-kB SEAP reporter activity [2, 7]: 0.147
NF-kB SEAP reporter activity [2, 8]: 0.912

Cl.Cl.Fc1cc(-c2cccc3ncc(-c4cnn(C5CCNCC5)c4)nc23)cc(F)c1CN1CCOCC1
NF-kB SEAP reporter activity [1, 4]: 0.92
NF-kB SEAP reporter activity [1, 5]: 0.944

CCOC(=O)C(CCc1ccccc1)NC(C)C(=O)N1C(=O)N(C)CC1C(=O)O.Cl (configuration not stated) (library stock concentration (final ~1000-fold dilution): 10 mM)
NF-kB SEAP reporter activity ([2]; agonist: LPS (TLR4) 0.1 ug/mL): 1.2
NF-kB SEAP reporter activity [2, 6]: 0.98
NF-kB SEAP reporter activity [2, 7]: 0.83
NF-kB SEAP reporter activity [2, 8]: 1.03

CCOC(=O)C(CCc1ccccc1)NC(C)C(=O)N1C(=O)N(C)CC1C(=O)O.Cl (configuration not stated)
NF-kB SEAP reporter activity [1, 4]: 0.962
NF-kB SEAP reporter activity [1, 5]: 0.927

CCC(C)C(=O)OC1CC(O)C=C2C=CC(C)C(CCC(O)CC(O)CC(=O)O)C21 (configuration not stated) (library stock concentration (final ~1000-fold dilution): 10 mM)
NF-kB SEAP reporter activity ([2]; agonist: LPS (TLR4) 0.1 ug/mL): 1.01 and 1.04
NF-kB SEAP reporter activity [2, 6]: 1 and 1.02
NF-kB SEAP reporter activity [2, 7]: 1.08 and 1.05
NF-kB SEAP reporter activity [2, 8]: 0.841 and 1.15

CCC(C)C(=O)OC1CCC=C2C=CC(C)C(CCC3CC(O)CC(=O)O3)C21 (configuration not stated)
NF-kB SEAP reporter activity [1, 4]: 2.3
NF-kB SEAP reporter activity [1, 5]: 1.97

CCC(C)(C)C(=O)OC1CC(C)C=C2C=CC(C)C(CCC3CC(O)CC(=O)O3)C21 (configuration not stated) (library stock concentration (final ~1000-fold dilution): 10 mM)
NF-kB SEAP reporter activity ([3]; agonist: LPS (TLR4) 0.1 ug/mL): 2.35
NF-kB SEAP reporter activity [3, 6]: 2.44
NF-kB SEAP reporter activity [3, 7]: 2.12
NF-kB SEAP reporter activity [3, 8]: 3.35

CCC(C)C(=O)OC1CC(C)C=C2C=CC(C)C(CCC3CC(O)CC(=O)O3)C21 (configuration not stated) (library stock concentration (final ~1000-fold dilution): 10 mM)
NF-kB SEAP reporter activity ([2]; agonist: LPS (TLR4) 0.1 ug/mL): 3.33
NF-kB SEAP reporter activity [2, 6]: 2.62
NF-kB SEAP reporter activity [2, 7]: 1.93
NF-kB SEAP reporter activity [2, 8]: 3.02

CCC(C)C(=O)OC1CCC=C2C=CC(C)C(CCC3CC(O)CC(=O)O3)C21 (configuration not stated) (library stock concentration (final ~1000-fold dilution): 10 mM)
NF-kB SEAP reporter activity ([2]; agonist: LPS (TLR4) 0.1 ug/mL): 3.69
NF-kB SEAP reporter activity [2, 6]: 2.68
NF-kB SEAP reporter activity [2, 7]: 1.45
NF-kB SEAP reporter activity [2, 8]: 2.12

CCC(C)(C)C(=O)OC1CC(C)C=C2C=CC(C)C(CCC3CC(O)CC(=O)O3)C21 (configuration not stated)
NF-kB SEAP reporter activity ([1]; cytotoxicity flag (confluency mask): cytotoxic (confluency <70% of control), agonist: Imiquimod (TLR7) […]): 2.53
NF-kB SEAP reporter activity ([1]; cytotoxicity flag (confluency mask): cytotoxic (confluency <70% of control), agonist: MPLA (TLR4) […]): 1.95

CCC(C)C(=O)OC1CC(C)C=C2C=CC(C)C(CCC3CC(O)CC(=O)O3)C21 (configuration not stated)
NF-kB SEAP reporter activity [1, 4]: 2.54
NF-kB SEAP reporter activity [1, 5]: 1.94

CC(C)(Cc1ccc2ccccc2c1)NCC(O)COc1cccc(Cl)c1C#N (configuration not stated)
NF-kB SEAP reporter activity [1, 4]: 0.896
NF-kB SEAP reporter activity [1, 5]: 0.972

CC(C)(Cc1ccc2ccccc2c1)NCC(O)COc1cccc(Cl)c1C#N (configuration not stated) (library stock concentration (final ~1000-fold dilution): 10 mM)
NF-kB SEAP reporter activity ([2]; agonist: LPS (TLR4) 0.1 ug/mL): 0.273
NF-kB SEAP reporter activity [2, 6]: 0.962
NF-kB SEAP reporter activity [2, 7]: 0.164
NF-kB SEAP reporter activity [2, 8]: 1.03

CCCCCCCCCC(=O)NC(Cc1c[nH]c2ccccc12)C(=O)NC(CC(N)=O)C(=O)NC(CC(=O)O)C(=O)NC1C(=O)NCC(=O)NC(CCCN)C(=O)NC(CC(=O)O)C(=O)NC(C)C(=O)NC(CC(=O)O)C(=O)NCC(=O)NC(CO)C(=O)NC(C(C)CC(=O)O)C(=O)NC(CC(=O)c2ccccc2N)C(=O)OC1C (configuration not stated)
NF-kB SEAP reporter activity [1, 4]: 0.826
NF-kB SEAP reporter activity [1, 5]: 0.855

Reference: the supplement of paper PMC10037445
